Assay results reported in the supplement of paper PMC7156485.
± gives the standard deviation of the averaged measurements.

Columns and labels:
Conditions in all cases: concentration: 10 µM; 24 h
HCC1569 [1] = assay: cell number relative to DMSO (% of DMSO); higher = more cells (less growth inhibition / toxicity)
Outline: (§1)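 Six fields per well were imaged at ×10 after the cells were fixed in 3.7% formaldehyde and stained with a rabbit anti-H1.0 antibody, an AlexaFluor 647 secondary and DAPI. The HCC1569 and TDF cells had been plated at 800 per well in 384-well plates (RPMI, 10% FBS) and treated in triplicate with compounds at 10 µM for 24 h at 37 °C. The values are the median of replicates of H1.0 nuclear intensity or cell number, as percent of the plate control. Smoothing for positional effects was applied to HCC1569 data.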

TDF [2] = assay: as above
Outline: as §1

TDF [3] = assay: H1.0 immunofluorescence intensity relative to DMSO (% of DMSO); higher = stronger H1.0 induction, active = 120 or more
Outline: as §1

HCC1569 [4] = assay: H1.0 immunofluorescence intensity relative to DMSO (% of DMSO); higher = stronger H1.0 induction, active = 140 or more
Outline: as §1
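Wherever H1.0 immunofluorescence intensity relative to DMSO is given: TDF is a line of transformed human dermal fibroblasts of mesenchymal origin.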
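Wherever cell number relative to DMSO is given: TDF denotes transformed human dermal fibroblasts of mesenchymal origin.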

SMILES | cell number (HCC1569 [1]) | cell number (TDF [2]) | H1.0 immunofluorescence intensity (TDF [3]) | H1.0 immunofluorescence intensity (HCC1569 [4])
O=C(O)C1CCNCC1 [Isonipecotic acid] | 102 | 104 | 91.5 (inactive) | 91.2 (inactive)
CCN(CC)C(=O)c1ccc(O)c(OC)c1 [Vanillic acid diethylamide] | 101 | 103 | 94.3 (inactive) | 99.6 (inactive)
COc1cc2nc(N3CCN(C(=O)C4CCCO4)CC3)nc(N)c2cc1OC.Cl (stereo not given) [Terazosin hydrochloride] | 100 | 95.1 | 92.6 (inactive) | 102 (inactive)
COC(=O)c1cnn(-c2ccc(F)cc2F)c1/C=N/NC(=S)NC(C)(C)C | 95.9 | 101 | 99 (inactive) | 102 (inactive)
Cc1[nH]c(C=C2C(=O)Nc3ccc(S(=O)(=O)Cc4c(Cl)cccc4Cl)cc32)c(C)c1C(=O)N1CCCC1CN1CCCC1 (stereo not given) | 75.3 | 22.8 | 133 (active) | 204 (active)
COc1cc(C(C)=O)cc(-c2cc(C(C)=O)cc(OC)c2O)c1O | 100 | 110 | 93.8 (inactive) | 100 (inactive)
CN(C)CCCC1(c2ccc(F)cc2)OCc2cc(C#N)ccc21 (stereo not given) [Escitalopram] | 100 | 86.1 | 98 (inactive) | 93.5 (inactive)
CCCCCC=CCC=CC=CC=CC(SCC(NC(C)=O)C(=O)O)C(O)CCCC(=O)O (stereo not given) [N-Acetyl-leukotriene E4] | 103 | 102 | 92 (inactive) | 100 (inactive)
COC(=O)C1=C(C)NC(C)=C(C(=O)OC)C1c1ccccc1[N+](=O)[O-] [Nifedipine] | 99.06 ± 0.47 | 102 ± 7 | 94.7 (inactive) | 104 (inactive)
CN1CCC(=C2c3ccccc3CC(=O)c3sccc32)CC1.O=C(O)C=CC(=O)O [Ketotifen fumarate] | 101 | 99.6 | 91.6 (inactive) | 98.7 (inactive)
CCC1OC(=O)C(C)C(OC2CC(C)(OC)C(O)C(C)O2)C(C)C(OC2OC(C)CC(N(C)C)C2O)C(C)(O)CC(C)CN(C)C(C)C(O)C1(C)O (stereo not given) [Azithromycin] | 106 | 109 | 91.2 (inactive) | 105 (inactive)
CCCCCCCCCCCC=CC(C)(C)C=CCCCC(=O)O [7,7-Dimethyleicosadienoic acid] | 105 ± 6.3 | 99.5 ± 3.4 | 99 (inactive) | 95.5 (inactive)
O=C(Nc1cccc(Nc2cc(Nc3cccc(C(F)(F)F)c3)ncn2)c1)C1CC1 [EGFR Inhibitor] | 54.7 | 8.22 | 178 (active) | 186 (active)
CC(=O)O.NC(N)=NN=Cc1c(Cl)cccc1Cl [Guanabenz acetate] | 104 | 98 | 106 (inactive) | 97.8 (inactive)
CC1(C)C=Cc2c(ccc3c2OC[C@@H](c2ccc(O)cc2O)C3)O1 | 99.4 | 93.1 | 101 (inactive) | 109 (inactive)
CSc1ccc(/C=C2/C(C)=C(CC(=O)O)c3cc(F)ccc32)cc1 | 103 | 105 | 99.8 (inactive) | 102 (inactive)
CCC=CCC=CCC=CCC=CCC=CCCC(=O)OC(COCCCCCCCCCCCCCCCC)COP(=O)([O-])OCC[N+](C)(C)C (stereo not given) | 105 | 107 | 94.3 (inactive) | 99.4 (inactive)
CCCCCCCCCCCCCC(=O)NC(C)C(O)c1ccccc1 [D-erythro MAPP] | 104 | 99.8 | 100 (inactive) | 94.7 (inactive)
CCCCC1CCC(c2nc(-c3ccncc3)no2)CC1 (stereo not given) [4-[5-(4-butylcyclohexyl)-1,2,4-oxadiazol-3-yl]pyridine] | 94.1 | 98.3 | 108 (inactive) | 104 (inactive)
COc1ccc(C(=O)NCc2ccc(OCCN(C)C)cc2)cc1OC [Itopride] | 101 | 104 | 92 (inactive) | 118 (inactive)
CC1CC2C3CCC4=CC(=O)C=CC4(C)C3(F)C(O)CC2(C)C1(O)C(=O)CO (stereo not given) [Betamethasone] | 97.2 | 106 | 75.2 (inactive) | 99.5 (inactive)
COc1ccc2cc1Oc1ccc(cc1)CC1c3c(cc4c(c3Oc3cc5c(cc3OC)CCN(C)C5C2)OCO4)CCN1C (stereo not given) [Cepharanthine] | 95.3 | 83 | 108 (inactive) | 129 (inactive)
CC(=O)OCC(=O)[C@@]1(O)CC[C@H]2[C@@H]3CCC4=CC(=O)C=C[C@]4(C)[C@H]3[C@@H](O)C[C@@]21C | 99.3 | 103 | 93.1 (inactive) | 101 (inactive)
Clc1ccc2c(c1)C(N1CCNCC1)=Nc1ccccc1O2 [Amoxapine] | 99.54 ± 0.74 | 99.9 ± 2.6 | 99.7 (inactive) | 108 (inactive)
COc1ccc(C(=O)Nc2sc3c(c2C(N)=O)CCCC3)cc1OC | 98.8 | 109 | 94.4 (inactive) | 121 (inactive)

SMILES | cell number (HCC1569 [1]) | cell number (TDF [2]) | H1.0 immunofluorescence intensity (TDF [3]) | H1.0 immunofluorescence intensity (HCC1569 [4])
CCN(CCO)CCCC(C)Nc1ccnc2cc(Cl)ccc12.O=S(=O)(O)O (stereo not given) | 99 | 91.2 | 102 (inactive) | 95.7 (inactive)
CCCCCC(O)C=CC1C2CC(CO2)C1CC=CCCCC(=O)O (stereo not given) | 102 | 107 | 93.7 (inactive) | 99.9 (inactive)
CC(C[N+](C)(C)C)OC(N)=O.[Cl-] (stereo not given) [Bethanechol chloride] | 91.3 | 100 | 92.6 (inactive) | 99.3 (inactive)
CCCNC1CCc2nc(N)sc2C1 (stereo not given) [Pramipexole] | 101 | 97.5 | 94.4 (inactive) | 107 (inactive)
Cn1cnc2c(NCc3ccccc3)nc(NCCO)nc21 | 94.5 | 107 | 103 (inactive) | 107 (inactive)
CC(COc1ccc(C=Cc2ccccc2)cc1)[N+](C)(C)C.[I-] (stereo not given) | 95.6 | 84.6 | 107 (inactive) | 110 (inactive)
Cn1c(NCCN(CCO)CCCc2ccc([N+](=O)[O-])cc2)cc(=O)n(C)c1=O [Nifekalant] | 101 | 99.4 | 96.3 (inactive) | 100 (inactive)
CC12CCC(=O)C=C1CCC1C2C(O)CC2(C)C1CCC2(O)C(=O)CO (stereo not given) [Hydrocortisone] | 98.68 ± 0.34 | 102 ± 9.9 | 86.3 (inactive) | 105 (inactive)
CC1C=CC=CC=CC=CC=CC=CC=CC(OC2OC(C)C(O)C(N)C2O)CC2OC(O)(CC(O)CC(O)C(O)CCC(O)CC(O)CC(=O)OC(C)C(C)C1O)CC(O)C2C(=O)O (stereo not given) [Amphotericin B] | 97.4 | 89.9 | 105 (inactive) | 83.9 (inactive)
CCCCCCCC(=O)c1c(O)cc(O)cc1CC(=O)OCC [ethyl (3,5-dihydroxy-2-octanoylphenyl)acetate] | 104 | 106 | 96.7 (inactive) | 121 (inactive)
CC1OC(OC2C(O)CC(OC3C(O)CC(OC4CCC5(C)C(CCC6C5CCC5(C)C(C7=CC(=O)OC7)CCC65O)C4)OC3C)OC2C)CC(O)C1O (stereo not given) [Digitoxin] | 58.4 | 48.4 | 127 (active) | 121 (inactive)
c1ccc(-c2ccc(C(c3ccccc3)n3ccnc3)cc2)cc1 (stereo not given) [Bifonazole] | 101 | 98.2 | 86.2 (inactive) | 122 (inactive)
COc1cc2c(c(OC)c1OC)-c1c(cc(OC)c(OC)c1OC)C[C@](C)(O)[C@@H](C)C2 | 100 | 108 | 101 (inactive) | 100 (inactive)
COCCOC(=O)C1=C(C)NC(C)=C(C(=O)OCC=Cc2ccccc2)C1c1cccc([N+](=O)[O-])c1 (stereo not given) [Cilnidipine] | 104 | 108 | 90.2 (inactive) | 111 (inactive)
COc1c2occc2c(OC)c2c(=O)cc(C)oc12 [Khellin] | 101 | 76.6 | 111 (inactive) | 100 (inactive)
Cl.Cl.O=S(=O)(NCCNCC=Cc1ccc(Br)cc1)c1cccc2cnccc12 [H-89, Dihydrochloride] | 96.6 | 110 | 92.7 (inactive) | 129 (inactive)
O=P(O)(O)C(O)(Cn1ccnc1)P(=O)(O)O [Zoledronic acid] | 99 | 89 | 94 (inactive) | 100 (inactive)
COc1ccccc1N1CCN(CC(O)COc2cccc3ccccc23)CC1.Cl.Cl (stereo not given) [Naftopidil dihydrochloride] | 101 | 106 | 101 (inactive) | 101 (inactive)
CC(O)C(=O)C1=Nc2c([nH]c(N)nc2=O)NC1 (stereo not given) [Sepiapterin] | 105 | 113 | 97.4 (inactive) | 99.1 (inactive)
Fc1ccc(Cl)cc1-c1nc(Nc2ccncc2)c2nccnc2n1 | 98.4 | 91.6 | 98.2 (inactive) | 113 (inactive)
CN=C(NC#N)NCCSCc1nc[nH]c1C [Cimetidine] | 102 ± 1.8 | 100 ± 12 | 102 (inactive) | 92.1 (inactive)
CCc1nc(-c2cccc(C)c2)c(-c2ccnc(NC(=O)c3ccccc3)c2)s1 | 88.3 | 84.4 | 87.8 (inactive) | 120 (inactive)
Cl.O=S(=O)(c1cccc2cnccc12)N1CCCNCC1 | 100 | 93.8 | 92.4 (inactive) | 92.7 (inactive)
NCC(O)c1ccc(O)c(O)c1.O=C(O)C(O)C(O)C(=O)O (stereo not drawn) [L(-)-Norepinephrine bitartrate] | 109 | 106 | 95.8 (inactive) | 94.6 (inactive)
O=C1c2ccccc2-[n+]2ccc3c([nH]c4ccccc43)c21.[Cl-] [Fascaplysin, Synthetic] | 49.8 | 6.76 | 182 (active) | 60.9 (inactive)
